The record followed here is the supplement of paper PMC10646978.

Common to all, as to settings: modulator concentration 10 µM
Experiment [1] deals with RAW-Dual (murine macrophage reporter line). The experiment is described as follows: NF-kB reporter (SEAP) activity fold change vs agonist alone; higher = enhanced NF-kB activity. In short, it runs like this: (§1)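 RAW-Dual murine macrophage reporter cells were seeded at 50 000 per well in 384-well plates and pre-incubated 1 hour at 37 °C with compound pin-transferred to 10 μM final. After 1 hour, a PRR agonist was added and cells incubated overnight. Supernatant NF-κB (SEAP, QUANTI-Blue, 620 nm absorbance) and IRF (Lucia luciferase, QUANTI-Luc, luminescence) signals were divided by the mean agonist-only control on the same plate to give fold change. Two replicate plates were averaged, with errors by propagation.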

The test system is the same in experiment [2]. The experiment is described as follows: IRF reporter (Lucia luciferase) activity fold change vs agonist alone; higher = enhanced IRF activity. In short, it runs like this:
as §1

Experiment [3] shares this test system. The experiment is described as follows: viability score (confluency relative to resting cells, overnight) (fraction); higher = more viable, active = viable (0.7 or more). In short, it runs like this:
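Two confluency masks, generated with IncuCyte software over all imaged wells, were applied to IncuCyte images of RAW-Dual macrophages. The cells, in 384-well plates, had been exposed overnight to 10 μM final compound. The viability score is confluency as a fraction of resting cells, and a compound met the cutoff only with both masks above 70% of resting cells.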

The mark [4] stands for this setting: agonist: CpG ODN 1826 0.5 ug/mL.

± gives the standard deviation.

On to `CCOC(=O)Nc1ccc(NCc2ccc(F)cc2)cc1N`, for which the figures for the NF-kB reporter in experiment [1] (setting [4]), in experiment [1] (agonist: LPS 0.1 ug/mL) and in experiment [1] (agonist: MPLA […]) were 0.882 ± 0.039, 1.09 ± 0.086 and 0.936 ± 0.051, respectively. Besides, the IRF reporter in experiment [2] (agonist: 3'3'-cGAMP 10 ug/mL) came out at 0.893 ± 0.044; in experiment [2] (agonist: LPS 0.1 ug/mL) it was 1.2 ± 0.33; in experiment [2] (agonist: MPLA […]), 1.33 ± 0.51. Besides, the viability score in experiment [3] is 1.01 (active).
Take `CN1C(=O)COc2c(C(=O)NC3CN4CCC3CC4)cc(Cl)cc21.Cl` (stereo not drawn): the values for the NF-kB reporter in experiment [1] (setting [4]), in experiment [1] (agonist: LPS 0.1 ug/mL) and in experiment [1] (agonist: MPLA […]) were 0.661 ± 0.054, 0.831 ± 0.09 and 1.08 ± 0.089, respectively. In addition, the IRF reporter in experiment [2] (agonist: 3'3'-cGAMP 10 ug/mL) was 0.997 ± 0.046; in experiment [2] (agonist: LPS 0.1 ug/mL) it was 1.42 ± 0.26; in experiment [2] (agonist: MPLA […]), 1.71 ± 0.51. In addition, the viability score in experiment [3] is 0.94 (active).
As for `C=C1C[C@@H]2[C@H](CC[C@]3(C)C(=O)CC[C@@H]23)[C@@]2(C)C=CC(=O)C=C12`, the NF-kB reporter stood at 0.843 ± 0.064 in experiment [1] (setting [4]), 0.79 ± 0.091 in experiment [1] (agonist: LPS 0.1 ug/mL) and 0.984 ± 0.033 in experiment [1] (agonist: MPLA […]). The results for the IRF reporter in experiment [2] (agonist: 3'3'-cGAMP 10 ug/mL), in experiment [2] (agonist: LPS 0.1 ug/mL) and in experiment [2] (agonist: MPLA […]) were 0.789 ± 0.051, 0.911 ± 0.095 and 0.908 ± 0.16, respectively. For the same compound, the viability score in experiment [3] was 0.987 (active).
Regarding `Cc1ccccc1N1C(=O)C(=Cc2ccc(-c3ccc(C(=O)O)c(Cl)c3)o2)C(=O)NC1=S`, the NF-kB reporter in experiment [1] (setting [4]) is 0.617 ± 0.049; in experiment [1] (agonist: LPS 0.1 ug/mL), 1.05 ± 0.067; in experiment [1] (agonist: MPLA […]), 0.9 ± 0.066. Further, the figures for the IRF reporter in experiment [2] (agonist: 3'3'-cGAMP 10 ug/mL), in experiment [2] (agonist: LPS 0.1 ug/mL) and in experiment [2] (agonist: MPLA […]) were 0.692 ± 0.017, 1.24 ± 0.24 and 0.964 ± 0.2, respectively. In addition, the viability score in experiment [3] was 1.01 (active).
For the compound `Br.NCCc1cc(O)c(O)cc1O`, the NF-kB reporter in experiment [1] (setting [4]) was 1.04 ± 0.28; in experiment [1] (agonist: LPS 0.1 ug/mL), 0.911 ± 0.073; in experiment [1] (agonist: MPLA […]), 1.14 ± 0.08. The figures for the IRF reporter in experiment [2] (agonist: 3'3'-cGAMP 10 ug/mL), in experiment [2] (agonist: LPS 0.1 ug/mL) and in experiment [2] (agonist: MPLA […]) were 0.609 ± 0.036, 1.32 ± 0.24 and 1.19 ± 0.19, respectively. The viability score in experiment [3] is 0.53 (inactive).
With `C=C(C)C1Cc2c(ccc3c2OC2COc4cc(OC)c(OC)cc4C2C3=O)O1` (stereo not drawn), the NF-kB reporter came out at 1.6 ± 0.13 in experiment [1] (setting [4]), 1.02 ± 0.1 in experiment [1] (agonist: LPS 0.1 ug/mL) and 1.75 ± 0.18 in experiment [1] (agonist: MPLA […]). The IRF reporter in experiment [2] (agonist: 3'3'-cGAMP 10 ug/mL) came to 0.515 ± 0.028; in experiment [2] (agonist: LPS 0.1 ug/mL) it was 1.64 ± 0.27; in experiment [2] (agonist: MPLA […]), 2.07 ± 0.4. The viability score in experiment [3] was 0.924 (active).
For `CCOc1cc(C=C2N=C(c3cccc(C)c3)OC2=O)ccc1OC(=O)Cc1ccccc1`, the NF-kB reporter in experiment [1] (setting [4]) is 0.858 ± 0.069; in experiment [1] (agonist: LPS 0.1 ug/mL) it was 0.959 ± 0.081; in experiment [1] (agonist: MPLA […]), 0.914 ± 0.057. The IRF reporter was 0.8 ± 0.024 in experiment [2] (agonist: 3'3'-cGAMP 10 ug/mL), 1.19 ± 0.1 in experiment [2] (agonist: LPS 0.1 ug/mL) and 0.964 ± 0.12 in experiment [2] (agonist: MPLA […]). Further, in experiment [3], the viability score is 1.01 (active).
`CCC1(O)C(=O)OCc2c1cc1n(c2=O)Cc2cc3ccccc3nc2-1` (stereo not drawn): the NF-kB reporter in experiment [1] (setting [4]) was determined as 0.948 ± 0.074; in experiment [1] (agonist: LPS 0.1 ug/mL), 0.912 ± 0.069; in experiment [1] (agonist: MPLA […]), 0.889 ± 0.092. Moreover, the IRF reporter in experiment [2] (agonist: 3'3'-cGAMP 10 ug/mL) was determined as 1.04 ± 0.033; in experiment [2] (agonist: LPS 0.1 ug/mL), 1.24 ± 0.2; in experiment [2] (agonist: MPLA […]), 1.41 ± 0.24. The viability score in experiment [3] is 0.974 (active).
Regarding `CCOC(=O)c1ccccc1-c1ccc(C=C2C(=O)NC(=O)N(c3ccc(C)cc3)C2=O)o1`, the NF-kB reporter in experiment [1] (setting [4]) came out at 0.912 ± 0.071; in experiment [1] (agonist: LPS 0.1 ug/mL) it was 0.931 ± 0.058; in experiment [1] (agonist: MPLA […]) it was 0.971 ± 0.087. Further, the values for the IRF reporter in experiment [2] (agonist: 3'3'-cGAMP 10 ug/mL), in experiment [2] (agonist: LPS 0.1 ug/mL) and in experiment [2] (agonist: MPLA […]) were 0.999 ± 0.061, 1.4 ± 0.081 and 1.7 ± 0.14, respectively. The viability score in experiment [3] was 0.951 (active).
